PfHsp40 yeast: rescue of PfHsp40-mediated yeast toxicity; S. cerevisiae expressing PfHsp40, growth rescue, ATP luminescence; growth rescue, % at 12.5 µM; 0.68% of 340,000 active; AID 504582; in the data active = growth rescue above about 28%, passing the limit was not always enough;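 note: yeast W303a lacking pdr1 and pdr3 grown in galactose medium; growth measured after three days at 30 °C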
TcdB GH inh: inhibitors of Clostridioides difficile toxin B glycohydrolase. TcdB glycohydrolase enzymatic assay, plate reader. P18177. 0.24% of 350,000 active. inhibition, % at 9.99 µM; in the data active = inhibition above about 10%
Mtb hypoxia rep: Mtb hypoxia fluorescent reporter inhibition; AID 1159583; 0.1% of 300,000 active; fluorescence inhibition, % (no concentration beside the values); M. tuberculosis hypoxia-regulated fluorescent reporter, fluorescence; in the data active = fluorescence inhibition mostly above about 23%, no sharp cut-off; inactive = mostly below about 17%
ugtP null kill: growth inhibition of S. aureus ugtP deletion strain | S. aureus RN4220 ugtP deletion, OD600 growth, 16 h | growth inhibition, % (concentration not given with the values) | 0.54% of 330,000 active | AID 1259309; in the data active = growth inhibition above about 68%;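 note: plate controls were untreated wells for no effect and antibiotic for full effect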
RN4220 kill: S. aureus RN4220 growth inhibition; OD600, 16 h; inhibition, % (no concentration beside the values); 0.33% of 330,000 active; in the data active = inhibition above about 85%;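 note: plate controls were untreated cells for no effect and reference antibiotic for full effect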
MazEF act: MazEF (E. coli) toxin RNase activation | P0AE70 | FAM/BHQ RNA-DNA oligo cleavage fluorescence, 5 h | activation, % at 20 µM | 0.32% of 350,000 active; in the data active = activation above about 50%
* = called active by the depositor; ? = inconclusive; . = not tested or not shown; + = active, no number; ! = a repeat was not active. An excerpt weighted towards active compounds, which were near 1.3% of everything screened.

SMILES	PfHsp40 yeast	TcdB GH inh	Mtb hypoxia rep	ugtP null kill	RN4220 kill	MazEF act
O=S(=O)(N=C(Sc1ccc(Cl)cc1)c1ccccc1)c1ccccc1	.	.	7	92*	26	.
CCCOc1ccc(/C=c2\sc3nc(-c4ccco4)nn3c2=O)cc1OCC	0	.	.	.	.	218*
O=C(Nc1ccc(N2CCOCC2)c(Cl)c1)c1ccc(F)cc1	2	17*	5	12	3	12
O=C(NC(=S)Nc1ccc(S(=O)(=O)Nc2nccs2)cc1)c1ccc(F)c(F)c1	-2	.	15	97*	14	-7
O=C(Nc1ccccc1-c1nnn(CC(=O)N2CCOCC2)n1)c1ccccc1F	42*	1	11	1	1	-9
O=C(C[C@H]1C[C@H]2c3cc(NC(=O)c4ccc5c(c4)OCO5)ccc3O[C@H]2[C@H](CO)O1)NCc1cccc(F)c1	.	14*	.	.	.	.
O=C(Cc1ccc(Cl)cc1)NCCCn1ccnc1	-1	.	10	-7	3	-5
CCNC(=O)C[C@H]1CC[C@@H]2[C@H](COC[C@@H](O)CN2C(=O)C2CCOCC2)O1	.	0	.	.	.	.
COc1cc(OC)cc(-c2sc3ccc(OC)cc3c2C#CC2(N)CCCCC2)c1	34*	0	.	.	.	3
Cc1ccc(C(=O)Nc2cccnc2Oc2ccc(Cl)cc2)cc1	5	6	-4	19	3	-4
CC(NC(=O)COC(=O)/C=C/c1ccc(Cl)cc1)c1ccccc1 (configuration not stated)	32*	0	-6	-4	-1	-1
CCOc1ccc(/C=C/C(=O)c2cc(Br)ccc(=O)c2O)cc1	16	0	16	90*	84	-4
COC(=O)[C@H]1[C@H](CO)[C@H]2Cn3c(cccc3=O)[C@H]2N1C(=O)C1CCCC1	.	-1	.	.	.	.
NC1=NCC(Cc2ccccc2)N1CCc1cc(C(F)(F)F)cc(C(F)(F)F)c1 (configuration not stated)	.	.	19	-1	-16	.
COc1ccc(C#Cc2ccc3c(c2)O[C@@H](CN(C)C(C)=O)[C@@H](C)CN([C@H](C)CO)S3(=O)=O)cc1	.	0	.	.	.	.
CCCNC(=O)N1C[C@@H](O)COC[C@@H]2O[C@H](CC(=O)N3CCC(Cc4ccccc4)CC3)CC[C@H]21	.	1	.	.	.	.
O=C(COC(=O)c1ccc([N+](=O)[O-])o1)Nc1ccc2c(c1)OC(F)(F)O2	.	3	.	.	.	-10
O=[N+]([O-])c1cccc(/C=C/c2nc(C=Nc3ccccc3)c(O)o2)c1	0	3	1	-4	7	133*
CCOc1ccc2nc(SCc3ccc(OC)cc3)sc2c1	0	.	6	90*	7	-4
CCCC(=O)N1CC2(C1)CN(C(=O)C1CC1)[C@H](CO)c1[nH]c3cc(OC)ccc3c12	.	1	.	.	.	.
CCn1ncc(C=NNC(=O)COc2cc(C)cc(C)c2)c1C	.	.	10	12	3	.
CCn1c(-c2cc(-c3ccc(C)cc3)nc3ccccc23)n[nH]c1=S	39*	1	18	1	2	3
COc1cc(SC)ccc1C(=O)Nc1ccc(C)cc1	147*	3	-3	9	-1	1
Cc1ccc2c(c1)c1c3n2CCCNC3CCC1 (configuration not stated)	0	.	8	-6	3	8
O=C(Cc1ccc(Cl)cc1)Nc1ncc([N+](=O)[O-])s1	-1	2	5	15	30	-2
SMILES	PfHsp40 yeast	TcdB GH inh	Mtb hypoxia rep	ugtP null kill	RN4220 kill	MazEF act
O=C(/C=C/c1ccc2c(c1)OCO2)c1c(O)n(CCC2=CCCCC2)c(=O)[nH]c1=O	5	1	1	100*	100*	-5
Cc1noc(C)c1S(=O)(=O)Nc1ccc2c(c1)CC(=O)N([C@H](C)CO)C[C@@H](C)[C@@H](CN(C)S(=O)(=O)c1ccc(Cl)cc1)O2	.	-2	.	.	.	.
NC1CCN(c2c(F)cc3c(=O)c(C(=O)O)cn(C4CC4)c3c2Cl)C1 (configuration not stated)	2	1	.	100*	100*	6
O=C(NNc1ccc(-c2csnn2)cc1)c1cc(Cl)cc(Cl)c1	.	18*	20	4	-3	2
Cc1cc(C)c(NS(=O)(=O)c2cccc3cccnc23)c(C)c1	0	14*	0	-5	3	3
COc1cc(C=NNc2nc(-c3ccc(C)cc3)c(NC(C)=O)s2)ccc1O	.	.	.	-6	3	.
C[C@@H]1CN([C@@H](C)CO)C(=O)c2cc(-c3cccc(C#N)c3)cnc2O[C@@H]1CN(C)Cc1ccncc1	.	-1	.	.	.	.
C[C@H](CO)N1C[C@H](C)[C@@H](CN(C)C(=O)Nc2ccc(C(F)(F)F)cc2)Oc2c(NS(=O)(=O)c3ccccc3)cccc2C1=O	1	10*!	.	.	.	7
Cc1cc(C(=O)NN=C/C=C/c2ccccc2[N+](=O)[O-])c(C)o1	.	.	4	-1	0	.
CN(C)S(=O)(=O)c1ccc(C(=O)OCC(=O)NC(=O)NC2CCCC2)cc1	-2	0	31*	7	4	2
COc1ccc(C=Nc2oc(-c3ccccc3)cc2C#N)cc1OC	.	.	.	0	9	.
O=C(O)c1ccc(-c2ccc(O)c(F)c2)cc1	1	18*	.	.	.	5
Cc1ccc(C)c(CN2C(=O)COc3ccc(C(=O)c4ccccc4C(=O)O)cc32)c1	0	14*	0	1	9	-3
O=[N+]([O-])c1cc(Br)ccc1NS(=O)(=O)c1ccccc1	65*	19*	17	-11	10	-8
CC(=O)NC(Cc1ccc(O)cc1)CN1C(N)=NCC1CC(C)C (configuration not stated)	.	.	3	-6	5	.
CC1(c2ccc3c(c2)OCO3)NC(=O)N(CC(=O)Nc2ccccc2[N+](=O)[O-])C1=O (configuration not stated)	-1	0	.	.	.	0
O=C(Nc1cc(Sc2ccccn2)cc([N+](=O)[O-])c1)c1ccc(Cl)cc1	-1	.	.	-38	-7	17
CSCCC(NC(=O)c1ccccc1Cl)C(=O)NCc1ccncc1 (configuration not stated)	-2	1	8	2	4	5
Cc1ccccc1C(=O)NNC(=S)NC(=O)c1ccc(Cl)cc1Cl	395*	1	12	39	62	-1
CCCCOc1cccc(C(=O)Nc2ccc(S(=O)(=O)Nc3cc(C)on3)cc2)c1	0	1	3	10	2	0
CC(C)/C(C=O)=C(\NC1CCCCC1)c1ccccc1	.	.	7	15	4	.
O=C(Nc1nc(-c2cccs2)c(C(=O)C(F)(F)F)s1)c1ccccc1	0	1	3	89	88*	5
Oc1cc(OCc2ccccc2)ccc1-c1[nH]ncc1-c1ccccc1	?	1	1	29	-4	-6
COc1cccc(N2CCN(C(=O)c3ccc(CS(=O)Cc4ccc(Cl)cc4)o3)CC2)c1 (configuration not stated)	-1	0	3	92*	-7	8
